The values that follow come from PubChem BioAssay AID1452 (National Center for Advancing Translational Sciences (NCATS), 2008).

The campaign covered roughly 150,000 compounds. About 190 (0.13%) were called active. A call without a number means that no potency is given here. Roughly 2% stayed inconclusive and do not appear here. This is one part of a sample in which actives are shown more often than they occur. Unmarked numbers belong to inactive results. Calls follow the shape of the dose curve; as a rule, active = well fitted inhibition curve with a large enough effect; inconclusive = small, poorly fitted or top-dose-only effect; inactive = flat fitted curve, though single readings scatter.
Potency is read from the fitted curve at half-maximal effect.

For the experiment, the target named is Polyunsaturated fatty acid lipoxygenase ALOX12 (Homo sapiens) (UniProt P18054). Description: qHTS Assay for Inhibitors of 12-hLO (12-human lipoxygenase). Also: nearly all actives have a fitted effect of over 55% in size. To be noted: purified 12-hLO, xylenol orange hydroperoxide absorbance; series mostly up to 57.1 µM. The text has this: Assay Provider: Holman, T.R., University of California, Santa Cruz Screening Center PI: Austin, C.P. Screening Center: NIH Chemical Genomics Center [NCGC] Human lipoxygenase 12hLO is a member of the closely related lipoxygenase family of enzymes which catalyze the site-specific oxidation of arachidonic acid to various hormone precursor molecules and as such is a candidate for drug development in a variety of disease areas, such as cancer and inflammation. Inhibition of 12hLO activity was screened by utilizing arachidonic acid as a substrate. The extent of hydroperoxide product formation was measured by a secondary chromogenic reaction in which xylenol orange (XO, Sigma-Aldrich, cat. number 39,818-7) reacts with the ferric ions produced from the reaction between the hydroperoxide and ferrous ions. The Fe(III)-XO complex is characterized with red-shifted absorbance at 560 nm. A purified preparation of human 12hLO was supplied by Professor Ted Holman, University of California, Santa Cruz.
Chain of Polyunsaturated fatty acid lipoxygenase ALOX12 (Homo sapiens) (P18054 whole entry, looked up): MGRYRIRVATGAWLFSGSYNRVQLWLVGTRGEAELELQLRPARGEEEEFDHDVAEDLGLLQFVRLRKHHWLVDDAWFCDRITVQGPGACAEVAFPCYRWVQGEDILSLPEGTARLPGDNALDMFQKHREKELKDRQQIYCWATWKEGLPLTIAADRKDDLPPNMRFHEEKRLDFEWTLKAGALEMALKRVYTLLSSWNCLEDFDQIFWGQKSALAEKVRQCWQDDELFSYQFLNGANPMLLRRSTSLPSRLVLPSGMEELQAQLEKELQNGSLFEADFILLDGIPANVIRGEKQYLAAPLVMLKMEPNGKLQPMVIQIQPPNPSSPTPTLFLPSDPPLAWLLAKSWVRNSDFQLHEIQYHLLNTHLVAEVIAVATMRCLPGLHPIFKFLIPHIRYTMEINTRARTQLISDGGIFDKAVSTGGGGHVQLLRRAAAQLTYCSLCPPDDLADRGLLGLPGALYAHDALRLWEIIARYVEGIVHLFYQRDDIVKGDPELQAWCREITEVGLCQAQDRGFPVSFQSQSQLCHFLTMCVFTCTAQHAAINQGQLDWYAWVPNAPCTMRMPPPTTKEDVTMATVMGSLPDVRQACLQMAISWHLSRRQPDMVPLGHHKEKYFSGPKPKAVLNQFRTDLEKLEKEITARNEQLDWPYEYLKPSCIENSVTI
Assay Protocol: Buffer: 25 mM Hepes pH 7.0, 0.01% Triton X-100. Reagents/Controls: Buffer in columns 3 and 4 as negative control (no enzyme). Substrate solution: 40 uM arachidonic acid (Sigma-Aldrich, St. Louis, MO) final concentration dispensed throughout the plate. Enzyme: 150 nM 12hLO final concentration in columns 1, 2, 5-48. Column 1 is neutral (100% activity). Column 2 contained pin-transferred titration of NDGA (nordihidroguaiaretic acid, Sigma-Aldrich, N 5023, top concentration 20 mM in DMSO, then 1:3 dilution in duplicate). (Dilution factor: 23 nL into 4 uL.) Chromogenic detection reagent (divalent iron/xylenol orange, Fe-XO): 200 uM xylenol orange plus 300 uM ferrous ammonium sulfate prepared freshly in 50 mM sulfuric acid. Assay Steps: Three uL of enzyme were dispensed to 1536-well Greiner black clear bottom plates. Compounds and controls (23 nL) were transferred via Kalypsys PinTool. The plates were incubated for 15 min at room temperature, and then 1 uL of substrate solution was added to start the reaction. After room temperature incubation for 30 minutes, 4 uL of Fe-XO solution was added to each well and the plates were incubated for 30 min. The absorbance at 405 and 573 nm were measured using ViewLux (Perkin-Elmer) High-throughput CCD imager and absorbance protocol settings. The 573-to-405 absorbance ratio was used to compute reaction progress.
Background: In qHTS, concentration-response curves come from the screen itself.
As for `CC(NC(=O)CCC(=O)N1CCN(S(=O)(=O)c2ccc(Cl)cc2)CC1)c1ccccc1` (centres undefined), the activity change, negative = inhibition result is “inactive”.
As for `COCOc1cc(OC)ccc1C(=O)/C=C/c1ccc([N+](=O)[O-])cc1`, the activity change, negative = inhibition result is “inactive”.
The same measure, in the same setting: the result for `C=CCN(c1ccc(C(=O)Nc2cc(C)cc(C)c2)cc1)S(C)(=O)=O` reads “inactive”; that for `COc1ccc(-n2c(=S)[nH]c3sc4c(c3c2=O)CCc2ccccc2-4)cc1`, “inactive”.
Same read-out and setting: for `C/C(CC(=O)NC(C)(C)C)=N\NC(=O)c1ccco1` the value was “inactive”.
`Cc1ccnc(-n2sc3ccccc3c2=O)n1`: the Potency was 12.6 µM (active).
As to `COc1ccc(-c2c(C)cc3oc(=O)cc(-c4ccccc4)c3c2C)cc1OC`, the activity change, negative = inhibition was -1.07% [at 0.00818 µM].
`CCCCCCCC[C@@H](O)/C=C/C=C/C=C\[C@@H](O)CCCC(=O)O`: the activity change, negative = inhibition entry was “inactive”.
Regarding `COc1ccc(Cl)cc1C(=O)NCC#N`, the activity change, negative = inhibition entry is “inactive”.
In the case of `CC1(OC(=O)c2ccc(Cl)nc2)C(=O)Cc2cc(-c3ccsc3)ncc2C1=O` (centres undefined), the activity change, negative = inhibition was -0.498% [at 11.4 µM].
On the same count and under the same terms, the result for `CCCCC[C@H](O)/C=C/[C@@H]1[C@@H](CC(=O)CCC(=O)O)[C@@H](O)C[C@H]1O` reads “inactive”; that for `O=C1OCCN1C(=O)[C@H]1[C@H](c2ccc(F)cc2)C(c2ccccc2)=NN1c1ccc(Br)cc1`, -8.73% [at 0.00818 µM].
Same read-out and setting: the result for `Cc1cc(C)cc(OCC(=O)NNC(=O)CCN2C(=O)c3ccccc3C2=O)c1` reads “inactive”.
`Cc1cccc(N2CCN(C(=O)/C=C/c3ccco3)CC2)c1C`: the activity change, negative = inhibition result was “inactive”.
On the same count and under the same terms, for `Cc1ccc(C2=NN(C(=O)CSc3nc(N)cc(N)n3)C(c3ccco3)C2)cc1` (centres undefined) the value was “inactive”; for `CCOc1ccc(N2C(=O)/C(=C/c3ccc(C)o3)N(C)C2=S)cc1`, “inactive”.
`C[C@H]1Cc2c(-c3ccccc3)nc3c(c2CO1)CN(C(=O)C1CC1)CC3`: the activity change, negative = inhibition is 2.53% [at 11.4 µM].
The same measure, in the same setting: the result for `CCCCCCCC[n+]1cccc(C(=O)N2c3c(nc(N)[nH]c3=O)NC(C)C2C)c1` (centres undefined) reads “inactive”; that for `CCOC(=O)C1=C(C(=O)OCC)C(C(=O)OCC)N(S(=O)(=O)C(F)(F)F)c2ccccc21` (centres undefined), -4.37% [at 0.00818 µM].
Still for that read-out and setting: for `Cc1ccc(NC(=O)Cn2nc(C)c3ccccc3c2=O)c(C)c1` the value was “inactive”; for `COc1ccc(-c2nnc(SC(C)C#N)o2)cc1` (centres undefined), “inactive”; for `O=c1cc(CN2CCN(S(=O)(=O)/C=C/c3ccccc3)CC2)c2ccc(O)cc2o1`, “inactive”.
Still for that read-out and setting: the result for `COc1cc(OC)cc(C(=O)Nc2ccc(S(=O)(=O)Nc3cc(C)on3)cc2)c1` reads “inactive”.
Turning to `COc1ccc(-c2cc(C(F)(F)F)nc(SCC(=O)Nc3ccc4c(c3)OCO4)n2)cc1OC`, the activity change, negative = inhibition entry is “inactive”.
Take `CCOC(=O)c1c(NC(=O)C(C)Sc2c[nH]c3ccccc23)sc2c1CCC2` (centres undefined): the activity change, negative = inhibition result was “inactive”.
In the case of `CCOC(=O)c1c(NC(=O)C2(C)Cc3ccccc3C(=O)O2)sc2c1CCCC2` (centres undefined), the activity change, negative = inhibition result is “inactive”.
Still for that read-out and setting: the result for `COC(=O)C1=C(C(=O)OC)[C@@H]2N(C)c3ccccc3[C@@]23C[C@@H](C(=O)OC)N(S(=O)(=O)c2ccc(Br)cc2)C3=N1` reads 2.4% [at 11.4 µM].
Same read-out and setting: for `N#Cc1ccsc1NC(=O)CN1CCN(S(=O)(=O)c2cc(Cl)ccc2Cl)CC1` the value was “inactive”; for `COc1ccccc1N=Cc1c(O)c2ccccc2oc1=O`, “inactive”; for `C/C(=C\c1ccccc1)C1NC(=O)c2c(sc3c2CCCC3)N1` (centres undefined), “inactive”.
Consider `O=[N+]([O-])c1ccc(NCCCO)c(C(F)(F)F)c1`, for which the activity change, negative = inhibition entry is “inactive”.
`O=[N+]([O-])c1ccccc1SNc1ccccn1`: the activity change, negative = inhibition result was “inactive”.
With `COC(=O)C1=C(C(=O)OC)[C@@H]2N(C)c3ccccc3[C@@]23C[C@@H](C(=O)OC)N(S(=O)(=O)c2cccs2)C3=N1`, the activity change, negative = inhibition is -1.35% [at 11.4 µM].
On the same count and under the same terms, for `COc1ccc(C2CC(=O)Oc3ccc(C(C)(C)C)cc32)cc1` (centres undefined) the value was -4.97% [at 0.00818 µM]; for `CCCCC/C=C\C/C=C\CCCCCCCCCC(=O)NCC(=O)O`, “inactive”.
On the same count and under the same terms, the result for `COc1ccc(CCNC(=O)/C(C#N)=C2\N=C(NC(=O)c3cccs3)c3ccccc32)cc1` reads “inactive”.
As to `COC(=O)CCCC1=CC2=C(c3ccccc3)C(=O)C(C)(OC(=O)C3CCCC3)C(=O)C2=CN1c1ccc(OC)cc1` (centres undefined), the activity change, negative = inhibition was -9.71% [at 11.4 µM].
Still for that read-out and setting: the result for `CCCCC/C=C\C/C=C\CCCCCCCCCC(N)=O` reads “inactive”.
Take `CCCc1cc(-c2n[nH]c(=S)n2Cc2ccccc2)cs1`: the activity change, negative = inhibition result was “inactive”.
As to `COC(=O)C1(C(C)=O)CC2=CC[C@H]3C(=O)N(c4ccccc4)C(=O)[C@H]3[C@@H]2Cc2ccccc2[C@@H]1C[N+](=O)[O-]` (some centres undefined), the activity change, negative = inhibition entry is “inactive”.
On the same count and under the same terms, for `COC(=O)CC1c2ccccc2C(Cc2ccc(OC)cc2)=C(C)N1C(=O)OC` (centres undefined) the value was 2.48% [at 11.4 µM].
As for `C=CCn1c2ccccc2c2nnc(SCc3[nH]c(=O)[nH]c3C(=O)CCCCC(=O)OCC)nc21`, the activity change, negative = inhibition entry is “inactive”.
Take `CCOC(=O)C1=C(NC(=S)NC(=O)c2ccccc2)c2ccccc2CC1(C)C`: the Potency was 25.1 µM (active).
With `CCOc1cc(/C=N/NC(=O)OC)ccc1OCCSc1ccc(Cl)cc1`, the activity change, negative = inhibition entry is “inactive”.
